Sampled rows, rich in hits. Any-hit rate of the full collection: about 4.1%.
DAX1 inh-1 – DAX1 (NR0B1) inhibitors, primary screen, cell-based, HEK293, Gal4-DAX1, luciferase luminescence. 340,000 compounds, 0.99% hits. inhibition, % at 6.75 µM. AID 504766, 2011. Nuclear receptor subfamily 0 group B member 1 (Homo sapiens), P51843. HEK293 Gal4-DAX1 luciferase reporter;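 active = inhibition above the mean over all tested compounds plus 3 SD, cut at about 4.2% in these data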;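 note: inhibition shows as a rise in luminescence from relieved DAX1 repression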
Target sequence (P51843 207-470 limits assumed): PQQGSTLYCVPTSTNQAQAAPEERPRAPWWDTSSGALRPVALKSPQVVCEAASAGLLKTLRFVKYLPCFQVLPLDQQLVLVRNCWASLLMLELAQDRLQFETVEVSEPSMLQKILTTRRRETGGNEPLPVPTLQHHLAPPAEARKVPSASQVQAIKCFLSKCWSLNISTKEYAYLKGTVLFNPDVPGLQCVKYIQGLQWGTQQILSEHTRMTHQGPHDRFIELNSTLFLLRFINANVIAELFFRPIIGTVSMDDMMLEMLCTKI
hgDAF-12 ag – H. glycines DAF-12 receptor agonists, primary screen, cell-based, luminescence, HEK293, GAL4 fusion, UAS-luciferase. HEK293 GAL4-hgDAF12 UAS-luciferase reporter, agonist luminescence; normalized to butyrate control. activation, % at 6.8 µM. 370,000 compounds, 1.8% hits. AID 687014, 2013;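 active = activation above a cutoff set at the mean of all screened compounds plus 3 SD, cut at about 10% in these data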
ssDAF12 agonist – S. stercoralis DAF-12 nuclear receptor activators, primary screen, cell-based, luminescence, HEK293, GRIP1 co-expression, lit1-tk-luc; Nuclear hormone receptor DAF-12 (Strongyloides stercoralis); AID 652126, 2013; activation, % at 6.8 µM; 370,000 compounds, 1% hits; HEK293 ssDAF-12/GRIP1 lit1-tk-luc reporter; % of 3 µM dafachronic acid response;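 active = activation above the mean over all tested compounds plus 3 SD, cut at about 0.9% in these data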
DAX1 inh-2 – DAX1 (NR0B1) inhibitors on StAR promoter, primary screen, cell-based, luminescence, SF-1 (NR5A1), full-length DAX-1 | HEK293T StAR-luciferase reporter, SF-1/DAX-1 repression relief | inhibition, % at 6.8 µM | 370,000 compounds, 1.1% hits;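 active = inhibition above the mean over all tested compounds plus 3 SD, cut at about 3.6% in these data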;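 note: higher inhibition means more luminescence from relief of DAX-1 repression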
hcDAF-12 act – H. contortus DAF-12 nuclear receptor activators, primary screen, cell-based, luminescence, HEK293, lit1-tk-luc reporter; HEK293 hcDAF-12 lit1-tk-luc reporter; 0% DMSO, 100% Δ7-dafachronic acid; activation, % at 6.8 µM; 370,000 compounds, 1.4% hits; AID 652067, 2013;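 active = activation above the mean of all tested compounds plus 3 SD, cut at about 5.5% in these data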
A number is an active result.

O=C(Nc1ccc2c(c1)OCCO2)c1cc2sccc2n1Cc1ccccc1 was read as DAX1 inh-1 inactive, hgDAF-12 ag inactive, ssDAF12 agonist inactive, DAX1 inh-2 inactive and hcDAF-12 act inactive.
Screening O=[N+]([O-])c1cccc2ccc(/C=C/c3ccc(Cl)cc3)nc12 returned DAX1 inh-1 inactive, hgDAF-12 ag inactive, ssDAF12 agonist inactive, DAX1 inh-2 inactive and hcDAF-12 act inactive.
For Cc1ccc(-c2cc(C(=O)N3CCOCC3)no2)cc1 the results were DAX1 inh-1 inactive, hgDAF-12 ag inactive, ssDAF12 agonist inactive, DAX1 inh-2 inactive and hcDAF-12 act inactive.
COc1ccccc1C(=O)NC1CCCCN(Cc2cccc(Cl)c2)C1=O (stereo not given) was read as hgDAF-12 ag inactive, ssDAF12 agonist inactive, DAX1 inh-2 inactive and hcDAF-12 act inactive.
Nc1nc(=O)n(C2CC(O)C(CO)O2)cc1Cl (stereo not given) was read as hgDAF-12 ag inactive, ssDAF12 agonist 3.1, DAX1 inh-2 inactive and hcDAF-12 act inactive.
COCc1cc(=O)n2[nH]c(C)c(-c3ccc(Cl)cc3)c2n1 was read as DAX1 inh-1 inactive, hgDAF-12 ag 12.9, ssDAF12 agonist inactive, DAX1 inh-2 inactive and hcDAF-12 act inactive.
CCCCn1c(=O)c(CCC(=O)OCC(=O)Nc2cccc3ccccc23)nc2ccccc21 was read as DAX1 inh-1 inactive, hgDAF-12 ag inactive, ssDAF12 agonist 1.6, DAX1 inh-2 inactive and hcDAF-12 act inactive.
`c1ccc(-c2csc(-c3cccnc3)n2)cc1` gave DAX1 inh-1 inactive, hgDAF-12 ag 11, ssDAF12 agonist inactive, DAX1 inh-2 inactive and hcDAF-12 act inactive.
For CC(=O)O/C(=C\c1cn(C(C)=O)c2ccccc12)C(=O)O the results were DAX1 inh-1 inactive, hgDAF-12 ag inactive, ssDAF12 agonist inactive, DAX1 inh-2 inactive and hcDAF-12 act inactive.
For O=C1NC(=S)NC1=Cc1ccc(Cl)cc1Cl the results were DAX1 inh-1 inactive, hgDAF-12 ag inactive, ssDAF12 agonist inactive, DAX1 inh-2 inactive and hcDAF-12 act inactive.
`O=C(Nc1nc(-c2cccs2)cs1)c1ccco1` gave DAX1 inh-1 inactive, hgDAF-12 ag 10.8, ssDAF12 agonist inactive, DAX1 inh-2 4.1 and hcDAF-12 act inactive.
Screening CCN1C(=O)CC(c2ccc(OC(C)C)cc2)C1=O (stereo not given) returned DAX1 inh-1 4.5, hgDAF-12 ag inactive, ssDAF12 agonist inactive, DAX1 inh-2 inactive and hcDAF-12 act inactive.
CCc1cc(=O)oc2c3c(cc(OCC(=O)NC4CC4)c12)OC(C)(C)CC3 was read as DAX1 inh-1 inactive, hgDAF-12 ag inactive, ssDAF12 agonist inactive, DAX1 inh-2 inactive and hcDAF-12 act inactive.
`CN(C)c1ccc(/C=N/NC(=O)CN2CCCCC2)cc1Br` gave DAX1 inh-1 inactive, hgDAF-12 ag inactive, ssDAF12 agonist 1.3, DAX1 inh-2 inactive and hcDAF-12 act inactive.
For COC(=O)C1CN(Cc2ccc(F)cc2)CCS(=O)(=O)N1Cc1ccc(OC)cc1 (stereo not given) the results were hgDAF-12 ag inactive, ssDAF12 agonist inactive, DAX1 inh-2 inactive and hcDAF-12 act inactive.
Screening COc1ccc(-c2ccc3sc4ccccc4c(=O)c3c2)cn1 returned DAX1 inh-1 inactive, hgDAF-12 ag 10.5, ssDAF12 agonist inactive, DAX1 inh-2 inactive and hcDAF-12 act inactive.
`O=C(c1cccc(F)c1)N1CCCC(c2nc(-c3cccs3)no2)C1` (stereo not given) gave hgDAF-12 ag inactive, ssDAF12 agonist inactive, DAX1 inh-2 inactive and hcDAF-12 act inactive.
c1ccc(Nc2c(-c3ccco3)nc3ccccn23)cc1 was read as DAX1 inh-1 inactive, hgDAF-12 ag inactive, ssDAF12 agonist inactive, DAX1 inh-2 inactive and hcDAF-12 act 6.0.
Screening Cc1nc2c(ccc3nc(NC(=O)c4ccc5c(c4)OCCO5)sc32)s1 returned DAX1 inh-1 inactive, hgDAF-12 ag inactive, ssDAF12 agonist inactive, DAX1 inh-2 inactive and hcDAF-12 act inactive.
CN(C)c1ccc(NC(=O)c2ccc3c(c2)nnn3C)cc1 was read as DAX1 inh-1 inactive, hgDAF-12 ag inactive, ssDAF12 agonist inactive, DAX1 inh-2 inactive and hcDAF-12 act inactive.
C#CCNC[C@@H]1CSCCS(=O)(=O)N1 was read as hgDAF-12 ag inactive, ssDAF12 agonist 0.9, DAX1 inh-2 inactive and hcDAF-12 act inactive.
For Cc1ccc(CNC(=O)c2cc3c(=O)n(C)c4ccccc4c3n2C)cc1 the results were DAX1 inh-1 5.6, hgDAF-12 ag inactive, ssDAF12 agonist inactive, DAX1 inh-2 inactive and hcDAF-12 act inactive.
CC1CC(=O)c2cnc(Nc3ccccc3)nc2C1 (stereo not given) was read as DAX1 inh-1 inactive, hgDAF-12 ag inactive, ssDAF12 agonist inactive, DAX1 inh-2 4.0 and hcDAF-12 act inactive.
For CCCCNc1nc2cccnc2s1 the results were DAX1 inh-1 6.3, hgDAF-12 ag inactive, ssDAF12 agonist inactive, DAX1 inh-2 inactive and hcDAF-12 act inactive.
`Brc1ccc(Cn2c(-c3ccc(Br)o3)nc3ccccc32)o1` gave DAX1 inh-1 inactive, hgDAF-12 ag inactive, ssDAF12 agonist inactive, DAX1 inh-2 inactive and hcDAF-12 act inactive.
`COc1ccc(-n2c(COc3ccc(C)cc3)nnc2SCC(=O)Nc2ccc(S(=O)(=O)Nc3cc(C)nc(C)n3)cc2)cc1` gave hgDAF-12 ag inactive, ssDAF12 agonist inactive, DAX1 inh-2 inactive and hcDAF-12 act inactive.
`CSc1ncccc1C(=O)Nc1cc(C)ccn1` gave DAX1 inh-1 inactive, hgDAF-12 ag inactive, ssDAF12 agonist inactive, DAX1 inh-2 inactive and hcDAF-12 act inactive.
`CCCCc1ccc(NC(=O)C2CCCO2)cc1` (stereo not given) gave DAX1 inh-1 inactive, hgDAF-12 ag 11.1, ssDAF12 agonist inactive, DAX1 inh-2 inactive and hcDAF-12 act inactive.
COC(=O)C1CN(Cc2ccccc2)CCS(=O)(=O)N1Cc1cn(Cc2ccccc2Br)nn1 (stereo not given) was read as hgDAF-12 ag inactive, ssDAF12 agonist inactive, DAX1 inh-2 inactive and hcDAF-12 act inactive.
Screening CN(c1ccccc1)S(=O)(=O)c1cccc(NC(=O)CCN2C(=O)C3CCCCC3C2=O)c1 (stereo not given) returned DAX1 inh-1 inactive, hgDAF-12 ag inactive, ssDAF12 agonist 1.8, DAX1 inh-2 inactive and hcDAF-12 act inactive.
For Cc1cccc(N2CCN(C(=S)c3ccc(-c4ccccc4[N+](=O)[O-])o3)CC2)c1 the results were DAX1 inh-1 inactive, hgDAF-12 ag inactive, ssDAF12 agonist inactive, DAX1 inh-2 inactive and hcDAF-12 act inactive.
`c1csc(-c2nc3ccccc3[nH]2)c1` gave DAX1 inh-1 inactive, hgDAF-12 ag inactive, ssDAF12 agonist inactive, DAX1 inh-2 inactive and hcDAF-12 act inactive.
